Test results published in paper PMC7819943, “Rice protein-binding microarrays: a tool to detect cis-acting elements near promoter regions in rice”.
Over roughly 68,000 sequences, “fluorescence intensity (a.u.)” has its median near 9,100; the highest 2% begin near 16,000. Many of the other results were omitted from the sample, so the highest values are more common in it than they were.

Molecular target: OsWRKY34 (Oryza sativa, UniProt Q0JBA9 1-250)
Experiment: protein-binding microarray (RPBM); PBS, 2% BSA, 51.3 ng/ul salmon testes DNA, 50 uM zinc acetate, 200 nM TF, 25 C, 1 h; high values mean tight binding
Settings: protein: recombinant; tags: N-terminal polyhistidine and DsRed monomer fusion (pET32a); label: CyDye5-dUTP incorporated in the synthesized complementary strand; 3' TTTTT single-stranded linker to array surface; dsDNA, one strand shown
Procedure, shortened: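 In PBS with 2% BSA, salmon testes DNA and 50 µM zinc acetate, 200 nM protein was incubated on a custom Agilent array at 25 °C for 1 h and then washed off. The array had been made double-stranded by primer extension with Cy5-dUTP and blocked with 2% BSA. The proteins were transcription factors fused N-terminally to polyhistidine and DsRed, expressed in E. coli BL21-CodonPlus and purified on Ni–NTA. The binding signal is per-feature fluorescence intensity (arbitrary units) from an Axon 4000B scanner.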

Sequence of OsWRKY34 (Q0JBA9 entry or part of it): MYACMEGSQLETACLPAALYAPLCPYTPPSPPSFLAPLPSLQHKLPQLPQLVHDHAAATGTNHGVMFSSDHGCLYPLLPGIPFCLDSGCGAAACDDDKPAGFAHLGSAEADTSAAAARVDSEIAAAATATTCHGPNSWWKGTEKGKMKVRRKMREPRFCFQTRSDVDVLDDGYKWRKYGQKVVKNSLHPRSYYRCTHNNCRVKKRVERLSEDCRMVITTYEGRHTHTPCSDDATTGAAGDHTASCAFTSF

Sequence	binding signal
CAGTTTCCACCCTGGGTGGGGTGGGGCCCACCTGTCGGGGCGGAGTCACCTAGTGCAG	9940 fluorescence intensity (a.u.)
GTGGGGTTGGAGGAGGGAGGGAGCTAGCTATAGTTGCTAGCGGAGTCACCTAGTGCAG	9980 fluorescence intensity (a.u.)
TTTTTTCTGTAAGGTGTCATATTTCTTCAATTGATGGATACGGAGTCACCTAGTGCAG	8340 fluorescence intensity (a.u.)
CACCGTTGATTTTTTAGCACATGTTTGACCGTTCGTCTTACGGAGTCACCTAGTGCAG	12900 fluorescence intensity (a.u.)
GTTGCCCTTTTGCTCCTGTTGTCTTCTCCGCTCCTGTCGTCGGAGTCACCTAGTGCAG	9800 fluorescence intensity (a.u.)
GCGGGTGTGGCATTGTGGGTAATCTCGGCCGTTCAAATATCGGAGTCACCTAGTGCAG	17300 fluorescence intensity (a.u.)
ACTCTCTCCGTTTCGAAATGTTTGACGCTGTTGACTTTTTCGGAGTCACCTAGTGCAG	17500 fluorescence intensity (a.u.)
GCTCGCCCGTCTTTCGCTCTGCCCGCAGCCCGCCGCCGCTCGGAGTCACCTAGTGCAG	14000 fluorescence intensity (a.u.)
TTACCATGGTGCATTTACGGCTGTGATCGCTTTGTTGTACCGGAGTCACCTAGTGCAG	9370 fluorescence intensity (a.u.)
CTGAAAATTTTGTGCGCTCACACCATGTGCTACATTTGTCCGGAGTCACCTAGTGCAG	10700 fluorescence intensity (a.u.)
CGTTCTCTGTCTGTCCCGCACTCCCGCCTTTTGCCAAAGCCGGAGTCACCTAGTGCAG	9610 fluorescence intensity (a.u.)
AGTGTTCTAGACTTACGGGTTACGGTTTTTTTTGTTAGAGCGGAGTCACCTAGTGCAG	8090 fluorescence intensity (a.u.)
GCCGTATCTTCTGCGTTGACCAGATCCTTCACTGTCACGCCGGAGTCACCTAGTGCAG	19200 fluorescence intensity (a.u.)
ATGGTGGTTCTAATTCTGTTGGTTGACTGCTCTCTGAAATCGGAGTCACCTAGTGCAG	13300 fluorescence intensity (a.u.)
AAATATCAACCACATGCTCCTACTTCTATGGAAATTGATTCGGAGTCACCTAGTGCAG	10400 fluorescence intensity (a.u.)
AAGGCGGGAGGTTGAGAGAGAGATAAGGGAGAGAGAGGGGCGGAGTCACCTAGTGCAG	8120 fluorescence intensity (a.u.)
CCTCATCCGCTGCTCTGCTCCCACCATTGCTGCTCTCTCTCGGAGTCACCTAGTGCAG	17700 fluorescence intensity (a.u.)
GCATACATCTCTACTACCTGCATCTCCATCTCAAATCAAACGGAGTCACCTAGTGCAG	10400 fluorescence intensity (a.u.)
TATATATTGTTTTTTTTTACGTTGTTGGTTCCGGATGTGACGGAGTCACCTAGTGCAG	9930 fluorescence intensity (a.u.)
ATATTTCTATGATTCTATCCCCTCCAGATTTATCGGCGCCCGGAGTCACCTAGTGCAG	8310 fluorescence intensity (a.u.)

Sequence	binding signal
GACACCGTTGACTTTTTAGCACATGTTTGACCGCTCATCTCGGAGTCACCTAGTGCAG	32800 fluorescence intensity (a.u.)
CGTGCCGCCGCCGCCGCCGCCATCCTCCGGCAACAACGGCCGGAGTCACCTAGTGCAG	9650 fluorescence intensity (a.u.)
AAATGTATTTATTTTTTTTCTACTCCCTCCGCCCCTTAATCGGAGTCACCTAGTGCAG	8590 fluorescence intensity (a.u.)
AGGTGATGTTTGGGGTCGTTGGGTTGGTCCGCGTTCTTGCCGGAGTCACCTAGTGCAG	17400 fluorescence intensity (a.u.)
GACACTAGGACAGTACGTAGCTACCTCTCCACTGCTCTGCCGGAGTCACCTAGTGCAG	8730 fluorescence intensity (a.u.)
ATTGTTATGTTCCTTTGTTTTCTTATAAATATAATTTAATCGGAGTCACCTAGTGCAG	9560 fluorescence intensity (a.u.)
TAAACTTGCTCTGATGCGCCCACACGGGGCCACGGCGCGCCGGAGTCACCTAGTGCAG	9010 fluorescence intensity (a.u.)
GAGGTAGTGGTTTAGAGGAGGAGGCGGAGAAGAGGAGGGACGGAGTCACCTAGTGCAG	9020 fluorescence intensity (a.u.)
TTTGGGTTGTGCTTAGGTTTCCTTCTCGGGCTTTGTTGTACGGAGTCACCTAGTGCAG	18700 fluorescence intensity (a.u.)
GCCATTCTATAGGAGGTGGTGGGGAGGGTTTCGTGCTCCTCGGAGTCACCTAGTGCAG	10800 fluorescence intensity (a.u.)
TGTGGAGTTTGAGGATTGCACAATAATCTCAGGGGCGGGCCGGAGTCACCTAGTGCAG	8590 fluorescence intensity (a.u.)
ACAATGTGACCCTATGTACAATTTACTCATATATTTTTATCGGAGTCACCTAGTGCAG	9570 fluorescence intensity (a.u.)
TCTGCTTCTTCATCCTCGTGCTCTGCTTCTCTCTTCTTCCCGGAGTCACCTAGTGCAG	8980 fluorescence intensity (a.u.)
AATGTTTGATACCGTTGACTTTTTAGTACGTGTTTGATCACGGAGTCACCTAGTGCAG	32600 fluorescence intensity (a.u.)
TGACTTTTTAGTACGTGTTTGATCATTCGTCTTATTCAAACGGAGTCACCTAGTGCAG	10800 fluorescence intensity (a.u.)
TTACACTGTTCATGTCTCACGTTTGACCGTTCGTTTTATTCGGAGTCACCTAGTGCAG	16400 fluorescence intensity (a.u.)
AATCGCCGTTCTAGCTTTTTGGTCTTGGTCTTTTTTTATCCGGAGTCACCTAGTGCAG	21400 fluorescence intensity (a.u.)
CGGAGTCGGTCAAGCTTAACCACTATTCCTTTCCGGATTGCGGAGTCACCTAGTGCAG	61500 fluorescence intensity (a.u.)
ACTTTGCTGCCTATTGTAGATTTGTTATAACGTAGTTACTCGGAGTCACCTAGTGCAG	10400 fluorescence intensity (a.u.)
TTAATTATTTCTTGGTATTTGGGTTAAGGGTGGTTGTGCCCGGAGTCACCTAGTGCAG	12600 fluorescence intensity (a.u.)

Sequence	binding signal
ATCCTTTTCTTTGGCAGTCCTTGATCCCAGATCCACATTTCGGAGTCACCTAGTGCAG	9820 fluorescence intensity (a.u.)
GGTTGGTGGTGGAGGTGGTCAAGGCGGTGGTTTTGGAGCCCGGAGTCACCTAGTGCAG	16400 fluorescence intensity (a.u.)
TATTAAATCATTTAATTTTAGCTATTGTTTTTTATTTATTCGGAGTCACCTAGTGCAG	9250 fluorescence intensity (a.u.)
CTTTCCTGCACCTCCACTTTATTTAGTTCATTAATTGAATCGGAGTCACCTAGTGCAG	8660 fluorescence intensity (a.u.)
ACCCATTACAACCCTGTAGTACATGCCACACCGTTTGACACGGAGTCACCTAGTGCAG	10800 fluorescence intensity (a.u.)
CTGTATTATGGTGCTTTCACATTTTTTTTCTAGTCTGCCACGGAGTCACCTAGTGCAG	8370 fluorescence intensity (a.u.)
TCCTACCTACAGCTATAGCTGCGTGCCGGGGTTGGGGCTGCGGAGTCACCTAGTGCAG	8750 fluorescence intensity (a.u.)
TTTCAGGTTTTGCATTTCACACCTCTGTCGTCATACTTGACGGAGTCACCTAGTGCAG	17800 fluorescence intensity (a.u.)
GTGGCTGCGTGTGGTGGCGTTGCACGGCTCGGGTGGGCTCCGGAGTCACCTAGTGCAG	8660 fluorescence intensity (a.u.)
TGTGTACTATTTTTTCTACCGTTGGATACAAATATGAGGGCGGAGTCACCTAGTGCAG	8510 fluorescence intensity (a.u.)
CGGCTAGGGACGGGGACGACGCCGGAGTGGGTGGGGAAGGCGGAGTCACCTAGTGCAG	8680 fluorescence intensity (a.u.)
CGCACTGGCGGGGCTTGGAGCTGGGGTTTCTAGGGTTTGGCGGAGTCACCTAGTGCAG	8980 fluorescence intensity (a.u.)
GGACCTACTTTCGCGATTTTCCCCGGTTGGCCACTACTTTCGGAGTCACCTAGTGCAG	18800 fluorescence intensity (a.u.)
GGCGAAGTGGTGGGTGCGTTGGGGCGAGGCGGAGCGGTGGCGGAGTCACCTAGTGCAG	8050 fluorescence intensity (a.u.)
GGGTTGGTCCGCGTTCTTGCCTCCTGGTTGGCCGATGTTTCGGAGTCACCTAGTGCAG	15700 fluorescence intensity (a.u.)
CTCCGTCCCTCCGTACCAGTTTAAATGCAGCCGTGGATTCCGGAGTCACCTAGTGCAG	8360 fluorescence intensity (a.u.)
ATTTCTTGAACAGTTAAATACTTATAAATCCTTCACTTTTCGGAGTCACCTAGTGCAG	8050 fluorescence intensity (a.u.)
TCAGTGTTGAGTAGGGTTGGCAGGCGAGCACGCAGTAATGCGGAGTCACCTAGTGCAG	8190 fluorescence intensity (a.u.)
TGGCTGCCGGACTTGGGAGGGACACTGGGTTGGTTGTGGGCGGAGTCACCTAGTGCAG	9440 fluorescence intensity (a.u.)
ACGCCGTTGGCTTTTTAGCATATATTTGACCATTCATCTTCGGAGTCACCTAGTGCAG	8190 fluorescence intensity (a.u.)
